Most compounds without a hit are left out; they make up all but 0.64% or so of the library.
RECQ1 helicase – RECQ1 (human) helicase inhibition. P46063. RECQ1 DNA unwinding, red fluorescence kinetic read. Potency, µM (highest dose often 57.3 µM), for the others: top-dose activity, negative = inhibition, most hits filed as inhibitors. actives 0.54% (n = 240,000). AID 2549;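 also: plate controls were vehicle for no effect and no enzyme for full effect; nearly all actives have a fitted effect of over 30% in size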
Target sequence (P46063 whole entry, looked up): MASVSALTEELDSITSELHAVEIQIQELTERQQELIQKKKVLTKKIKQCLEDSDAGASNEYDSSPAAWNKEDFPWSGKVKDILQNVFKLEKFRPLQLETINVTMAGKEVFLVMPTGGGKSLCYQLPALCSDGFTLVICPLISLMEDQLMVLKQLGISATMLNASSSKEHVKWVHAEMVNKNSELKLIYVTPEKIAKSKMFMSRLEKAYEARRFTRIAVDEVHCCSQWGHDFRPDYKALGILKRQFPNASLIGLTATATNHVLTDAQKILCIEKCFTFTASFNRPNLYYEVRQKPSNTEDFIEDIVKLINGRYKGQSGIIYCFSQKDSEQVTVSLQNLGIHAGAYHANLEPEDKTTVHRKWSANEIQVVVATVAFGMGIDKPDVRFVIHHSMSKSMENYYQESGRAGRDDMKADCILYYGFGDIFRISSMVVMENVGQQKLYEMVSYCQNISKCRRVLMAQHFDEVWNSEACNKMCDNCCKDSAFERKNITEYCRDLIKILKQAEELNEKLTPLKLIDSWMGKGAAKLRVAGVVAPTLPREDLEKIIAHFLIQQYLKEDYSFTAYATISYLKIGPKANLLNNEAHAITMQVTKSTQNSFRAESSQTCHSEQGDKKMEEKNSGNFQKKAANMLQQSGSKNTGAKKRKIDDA
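50 nM RECQ1T1 preincubated 15 min with compound in Tris pH 8.0 buffer with MgCl2, DTT, Tween-20 and 2.5 ug/ml poly(dI-dC); started with 200 nM TAMRA/BHQ-2 forked duplex and 2 mM ATP. Unwinding read as fluorescence (525/598 nm), two reads 2 h apart.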
TexasRed fluor – Texas Red fluorescence interference in TRb-SRC2 counter-screen; TRb/SRC2 Texas Red total fluorescence interference; Potency, µM (series often up to 106 µM), for inactives: at the highest dose fluorescence change, negative = quenching; actives 0.29% (n = 280,000); active = well fitted curve in either direction with a large enough effect; inconclusive = small, poorly fitted or top-dose-only effect
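Flags fluorescent or light-absorbing compounds by total fluorescence, S + 2P, at 555 nm excitation and 632 nm emission. Mixture: 20 nM Texas Red SRC2 peptide, 0.6 uM human TRb LBD, 1 uM T3, 5% DMSO; compound exposure 5 h at ambient temperature.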
BLM helicase inh – Bloom syndrome helicase (human) inhibition. actives 0.2% (n = 350,000). recombinant BLM DNA unwinding, fluorescence dequenching. Potency, µM (top dose mostly 56.1 µM), for inactives: at the highest dose activity change, negative = inhibition, most hits filed as inhibitors;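 also: plate controls were vehicle for no effect and no enzyme for full effect; nearly all actives have a fitted effect of over 35% in size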
TRb-SRC2 inh – inhibitors of human thyroid hormone receptor beta-SRC2 interaction; Potency, µM (top dose mostly 106 µM), for the others: at the top dose activity change, negative = inhibition, actives largely listed as inhibitors; actives 0.065% (n = 280,000); TRbeta-SRC2 peptide binding, fluorescence polarization; receptor liganded with 1 µM T3; P10828; AID 1469;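 also: plate controls were bound peptide for no effect and peptide without receptor for full effect; nearly all actives have a fitted effect of over 50% in size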
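Fluorescence polarization of 20 nM Texas Red SRC2 peptide with 0.6 uM human TRb ligand-binding domain, in Tris buffer with 1uM T3 and 5% DMSO. Incubated 5 hr ambient; normalized to unbound and bound controls.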
Numbers without * were called inactive; i = inactive; ? = inconclusive; · = no result given; ! = not confirmed by another sample; [ ] = dose if it differs, or a comment. Unless noted, calls follow the shape of the dose curve; as a rule, active = well fitted curve in the direction sought with a large enough effect; inconclusive = small, poorly fitted or top-dose-only effect, or another doubt; inactive = no such curve, though single readings can be large; an effect the other way counts as inactive or inconclusive. Unless noted, % is scaled to controls: 0 for no effect and ±100 for the full control effect; potency is read from the fitted curve at half-maximal effect.

SMILES	RECQ1 helicase	TexasRed fluor	BLM helicase inh	TRb-SRC2 inh
Oc1ccc(NCc2ccccc2OCc2ccccc2)cc1	-5%	50µM*![fluorescent]	?	35µM*
Cc1ccccc1C(=O)N/N=C/c1ccc([N+](=O)[O-])s1	-7%	-4%	-2%	-9%
CCOC(=O)N1CCC(NC(=O)c2cnn(-c3cccc(F)c3)c2-n2cccc2)CC1	·	-1%	0%	8%
O=C(Cn1cnc2c(nc3n2CCCCC3)c1=O)Nc1ccc(F)c(Cl)c1	·	18µM*[quencher]	1%	-7%
N#CC1=C(N)OC2=C(CCC/C2=C/c2ccoc2)C1c1ccoc1 (centres undefined)	22µM*	6%	37%	1%
CCC(=O)N1c2ccccc2CC1C(=O)NCc1cc(Br)ccc1OC (centres undefined)	·	-1%	-2%	10%
Cc1ccc(CNc2ncnc3onc(-c4ccc(F)cc4)c23)cc1	·	0.089µM*[quencher]	-5%	-19%
Cc1c(N2C(=O)c3ccc4c5c(ccc(c35)C2=O)CC4)c(=O)n(-c2ccccc2)n1C	11µM*	-18%	14µM*	-15%
COc1ccc(S(=O)(=O)NCc2ccc3c(c2)CCN3C(=O)c2ccc(C)cc2)cc1Cl	·	3%	-3%	10%
COC(=O)c1ccc(NC(=O)N2CCC(CN3CCc4ccccc4C3)CC2)cc1	·	112µM*[quencher]	1%	-30%
Cc1cc(C)cc(Nc2cc(C)nc3nc(-c4ccco4)nn23)c1	·	0%	0%	2%
COc1ccc2c(C(=O)CN3CCSCC3)c[nH]c2c1	-1%	0%	2%	3%
COc1ccc(NC(=O)c2oc3ccccc3c2NC(=O)C23CC4CC(CC(C4)C2)C3)cc1	·	-2%	-14%	2%
Cl[Si](Cl)(Cl)c1ccccc1	·	-7%[201 µM]	·	-3%[201 µM]
CCCNC(=O)c1c(NC(=O)c2ccccc2F)sc2c1CCCCC2	·	-1%	-4%	3%
CC(=O)N1N=C(c2ccc(C)cc2)CC1c1cn(-c2ccccc2)nc1-c1cccs1 (centres undefined)	·	100µM*[quencher]	-3%	-7%
Cc1cccc(C)c1NC(=O)CN(C)S(=O)(=O)c1ccc2[nH]c3c(c2c1)CCCC3	·	22µM*[quencher]	-14%	-8%
O=c1cc(-c2ccc(O)cc2)oc2c(O)c(O)c(O)c(O)c12	13µM*	-5%	10µM*	-9%
CCCOc1ccccc1C1C(C(=O)Nc2ccccc2)=C(C)Nc2nnnn21 (centres undefined)	·	0.1µM*[quencher]	-2%	-11%
CC(=O)Nc1ccn(C2OC(C(COC(C)=O)NC(=O)C(CCCCNC(=O)OCc3ccccc3)NC(=O)OC(C)(C)C)C(OC(C)=O)C2OC(C)=O)c(=O)n1 (centres undefined)	i	0%	1%	-3%
Oc1ccc(Br)cc1C=Nc1ccc(Cl)cc1	-7%	-1%	0%	-4%
CC(C)CC(=O)n1nc(-c2cccnc2)nc1NCc1ccc(F)cc1	·	0.089µM*[quencher]	-6%	-6%
Cc1cc(C)cc(-n2ccn(CC(=O)Nc3ccccc3F)c(=O)c2=O)c1	·	2%	-7%	-5%
CCCC(=O)OCCNc1cc(SCc2ccco2)c2nonc2c1[N+](=O)[O-]	3%	6%	13µM*	-10%
CCc1ccc(S(=O)(=O)/N=C2\C=C(NS(=O)(=O)c3ccccc3)C(=O)c3ccccc32)cc1	·	·	-10%	·
SMILES	RECQ1 helicase	TexasRed fluor	BLM helicase inh	TRb-SRC2 inh
COc1ccc(CCNCc2ccc3c(c2)n(C)c(=O)n3C)cc1OC	·	89µM*[quencher]	-9%	-22%
Cc1cccc(N2CSC3=C(C#N)C(c4ccc(C)o4)CC(=O)N3C2)c1 (centres undefined)	13µM*	?	14µM*	17%
COc1cccc(CNC(=O)C2CCN(c3ncnc4c3nc3n4CCCCC3)CC2)c1	·	20µM*[quencher]	-6%	-10%
Cc1ccc(-n2nc(-c3cccnc3)cc2C(=O)N2CCOCC2)c(C)c1	i	-7%	-3%	-6%
O=C(Cn1c(-c2cccs2)cc2ccccc21)NCCCN1CCN(c2ccc(F)cc2)CC1	·	63µM*[quencher]	-4%	?
C=CCc1ccccc1OCC(O)CN1CCN(c2ccccc2)CC1 (centres undefined)	·	1.6µM*[quencher]	-5%	?
O=C(C[n+]1ccc(C(=O)N/N=C/c2ccc(O)cc2)cc1)c1ccccc1	-15%	-1%	?	12%
O=C(c1cc(O)c(O)c([N+](=O)[O-])c1)c1ccccc1F	2.2µM*	?	·	4%
COc1cc(/C=N/N2C(=O)C3C4c5ccccc5C(c5ccccc54)C3C2=O)ccc1O (centres undefined)	-11%	0.89µM*[quencher]	-7%	-34%[53 µM]
C/C(=N\NC(=O)c1cc2ccccc2cc1O)c1ccc2c(c1)OCO2	-12%	35µM*[quencher]	-16%	23%
O=S(=O)(Nc1c(S(=O)(=O)c2ccccc2)c2nc3ccccc3nc2n1C1CCCCC1)c1ccccc1	-10%	-1%	10µM*	?
O=C(Nc1ccc(S(=O)(=O)N2CCCCC2c2cccnc2)cc1)c1ccc(F)cc1 (centres undefined)	·	-4%	-6%	-3%
CCc1ccc(C(=O)c2cnc3ccc(F)cc3c2S(=O)(=O)c2ccccc2)cc1	·	25µM*[quencher]	-4%	-10%
COc1ccc(/C=C2/SC(=S)N(NS(=O)(=O)c3ccccc3)C2=O)cc1	·	·	-7%	·
O=C(CSc1ccc2nnc(-c3ccccn3)n2n1)N1CCN(c2ccccc2)CC1	40µM*	-2%	-7%	1%
CCc1nn2c(-c3ccccc3OC)ccnc2c1-c1ccc(F)cc1	·	8.9µM*[quencher]	-9%	-9%
COc1cccc(/C=N/N2C(=O)C3C4c5ccccc5C(c5ccccc54)C3C2=O)c1OC (centres undefined)	i	3%	-2%	-1%
COc1ccc(N(C)S(=O)(=O)c2ccc3c(c2)CCN3C(=O)CCC(=O)O)cc1	·	-2%	0%	5%
C[C@H]1C=C(C(=O)NCc2ccccc2)O[C@@H](OCc2ccc(CO)cc2)C1	?	0%	-1%	4%
CCOC(=O)C1=C(N)n2c(s/c(=C/c3ccccc3)c2=O)=C(C(=O)OCC)C1c1ccccc1 (centres undefined)	-5%	2%	2%	12%
C[C@]12CC[C@@H]3c4ccc(O)cc4CC[C@H]3[C@H]1CC[C@H]2O	·	1%[201 µM]	·	12%[201 µM]
CCCS(=O)(=O)N1CC(=O)N(c2ccc(Cl)cc2C)C(C)(C(=O)NC2CCCC2)C1 (centres undefined)	·	28µM*[quencher]	0%	-5%
O=c1c(S(=O)(=O)c2ccccc2)cn(Cc2ccc(F)cc2)c2cc(N3CCCC3)c(F)cc12	·	12%	-1%	2%
Cc1cccc(C)c1NC(=O)CN1CCCCCC1	·	0%	1%	-5%
